PubChem BioAssay (NCI)
Compounds without any hit were thinned out: in the full panel of roughly 79,000, 15% have a hit. Unmarked numbers belong to inactive results. Calls of active or inactive are those of the source. No stated cut-off is given here; in the data, active means growth inhibition above about 70%; inactive means the rest.

Experiments:
[1] = NCI Yeast Anticancer Drug Screen. Data for the rad52 strain (AID 147);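 further: 0% = growth of vehicle-treated control cultures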; details: S. cerevisiae rad52 mutant growth inhibition, hits give high values
Summary of the method: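 Measured: yeast growth inhibition. System: strain with a defined DNA damage repair alteration. Reference: vehicle-treated control cultures.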

[2] = NCI Yeast Anticancer Drug Screen. Data for the wt1 strain (AID 149);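 further: 0% = growth of vehicle-treated wt1 cultures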; details: S. cerevisiae wt1 strain (SPY 50644) growth inhibition, hits give high values
Summary of the method: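 wt1 strain grown with compound or vehicle; inhibition taken from the growth difference.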

[3] = NCI Yeast Anticancer Drug Screen. Data for the rad50EPP+ strain (AID 151);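 further: 0% = growth of vehicle-treated control cultures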; details: S. cerevisiae rad50 mutant strain, hits give high values
Summary of the method: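 One strain with a rad50 alteration (rad50EPP+) was compound-treated, its growth then compared to that of vehicle controls.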

[4] = NCI Yeast Anticancer Drug Screen. Data for the mgt1 strain (AID 153); details: S. cerevisiae mgt1 mutant growth inhibition, hits give high values
Summary of the method: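 After exposure of the mgt1 yeast mutant to compound, growth was measured and reported as inhibition compared with vehicle controls.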

[5] = NCI Yeast Anticancer Drug Screen. Data for the rad50 strain (AID 155);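 further: 0% = growth of vehicle-only cultures of the same strain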; details: S. cerevisiae rad50 strain growth inhibition, hits give high values
Summary of the method: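 DNA repair mutant yeast, compound exposure, growth read-out; inhibition is taken relative to vehicle.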

[6] = NCI Yeast Anticancer Drug Screen. Data for the mec2-1 strain (AID 157); details: S. cerevisiae mec2-1 strain, hits give high values
Summary of the method: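 Test agents were screened against the mec2-1 yeast strain, with defined DNA repair or cell cycle alteration. Growth was scored as inhibition against vehicle-only controls.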

[7] = NCI Yeast Anticancer Drug Screen. Data for the rad14 strain (AID 159);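 further: 0% = growth of vehicle-treated control cultures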; details: S. cerevisiae rad14 strain growth inhibition, hits give high values
Summary of the method: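 DNA repair-defective yeast, compound-exposed; % growth inhibition derived by comparison with vehicle-treated controls.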

[8] = NCI Yeast Anticancer Drug Screen. Data for the sgs1 mgt1 strain (AID 161);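 further: 0% = growth of cultures given vehicle only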; details: S. cerevisiae sgs1 mgt1 strain, hits give high values
Summary of the method: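 Inhibition of yeast growth, normalised to vehicle-treated controls, is reported for a strain bearing genetic alterations in DNA damage repair.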

[9] = NCI Yeast Anticancer Drug Screen. Data for the cln2 rad14 strain (AID 165);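 further: 0% = growth equal to vehicle treated cultures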; details: S. cerevisiae cln2 rad14 strain, hits give high values
Summary of the method: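 Growth of compound-exposed yeast (cln2 rad14 genotype) measured and expressed as inhibition relative to vehicle.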

[10] = NCI Yeast Anticancer Drug Screen. Data for the bub3 strain (AID 167); details: S. cerevisiae bub3 mutant strain, hits give high values
Summary of the method: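 In this screen, a yeast mutant lacking normal mitotic checkpoint function is challenged with compound. Relative growth versus vehicle gives the inhibition value.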

[11] = NCI Yeast Anticancer Drug Screen. Data for the wt2 strain (AID 169);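 further: 0% = growth of vehicle-treated yeast cultures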; details: S. cerevisiae wt2 strain growth inhibition, hits give high values
Summary of the method: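 Genetically defined yeast strains from a DNA-repair/cell-cycle panel were used. Compound-exposed yeast growth was measured, and the inhibition was calculated relative to vehicle treatment.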

[12] = NCI Yeast Anticancer Drug Screen. Data for the mlh1 strain (AID 171);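 further: 0% = growth of vehicle-treated control cultures of the same strain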; details: S. cerevisiae mlh1 strain growth inhibition, hits give high values
Summary of the method: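 Here the genetically defined yeast mutant is grown with each compound, and the extent to which its growth falls below that of vehicle-exposed cells is reported.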

[13] = NCI Yeast Anticancer Drug Screen. Data for the sgs1 strain (AID 173);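 further: 0% = growth of vehicle-only control cultures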; details: S. cerevisiae sgs1 mutant, hits give high values
Summary of the method: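 Relative growth inhibition, referenced to vehicle, was determined in a yeast strain with a defined alteration affecting DNA damage repair or cell cycle control after compound exposure.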

[14] = NCI Yeast Anticancer Drug Screen. Data for the mlh1 rad18 strain (AID 175); details: S. cerevisiae mlh1 rad18 strain growth inhibition, hits give high values
Summary of the method: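 In this whole-cell yeast screen, a strain with altered DNA damage repair is challenged with compound, and its growth is measured against matched vehicle-treated controls.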

[15] = NCI Yeast Anticancer Drug Screen. Data for the rad18 strain (AID 177); details: S. cerevisiae rad18 mutant growth inhibition, hits give high values
Summary of the method: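 Screen uses a yeast strain with a defined lesion in DNA damage repair; compound effect is read as loss of growth compared to untreated vehicle cultures.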

[16] = at 5.0 µM (retest, dose inferred, filed as 0.5)
[17] = at 50.0 µM (retest, dose inferred, filed as 5.0)

OC(COc1cccc2ccccc12)CN1CCOCC1 (stereo not drawn)
growth inhibition ([1]; at 1.2 µM): 15% | growth inhibition ([1]; at 3.7 µM): 32% | growth inhibition ([1]; at 11.0 µM): 44% | growth inhibition ([1]; at 33.0 µM): 51% | growth inhibition ([1]; at 100.0 µM): 50% | growth inhibition ([2]; at 1.2 µM): 13% | growth inhibition ([2]; at 3.7 µM): 23% | growth inhibition ([2]; at 11.0 µM): 30% | growth inhibition ([2]; at 33.0 µM): 31% | growth inhibition ([2]; at 100.0 µM): 30% | growth inhibition ([3]; at 1.2 µM): -5% | growth inhibition ([3]; at 3.7 µM): -6% | growth inhibition ([3]; at 11.0 µM): -9% | growth inhibition ([3]; at 33.0 µM): -9% | growth inhibition ([3]; at 100.0 µM): -3% | growth inhibition ([4]; at 1.2 µM): 8% | growth inhibition ([4]; at 3.7 µM): 26% | growth inhibition ([4]; at 11.0 µM): 42% | growth inhibition ([4]; at 33.0 µM): 52% | growth inhibition ([4]; at 100.0 µM): 55% | growth inhibition ([5]; at 1.2 µM): 11% | growth inhibition ([5]; at 3.7 µM): 19% | growth inhibition [5, 16]: 54% | growth inhibition ([5]; at 11.0 µM): 42% | growth inhibition ([5]; at 33.0 µM): 37% | growth inhibition [5, 17]: 78% (active) | growth inhibition ([5]; at 50.0 µM): 71.5% (active) | growth inhibition ([5]; at 100.0 µM): 36% | growth inhibition ([6]; at 1.2 µM): 9% | growth inhibition ([6]; at 3.7 µM): 17% | growth inhibition [6, 16]: 24% | growth inhibition ([6]; at 11.0 µM): 23% | growth inhibition ([6]; at 33.0 µM): 27% | growth inhibition [6, 17]: 46% | growth inhibition ([6]; at 50.0 µM): 37% | growth inhibition ([6]; at 100.0 µM): 39% | growth inhibition ([7]; at 1.2 µM): 41% | growth inhibition ([7]; at 3.7 µM): 39% | growth inhibition ([7]; at 11.0 µM): 45% | growth inhibition ([7]; at 33.0 µM): 49% | growth inhibition ([7]; at 100.0 µM): 52% | growth inhibition [8, 16]: 43% | growth inhibition [8, 17]: 71% (active) | growth inhibition ([8]; at 50.0 µM): 46.5% | growth inhibition [9, 16]: 14% | growth inhibition [9, 17]: 59% | growth inhibition ([9]; at 50.0 µM): 73.5% (active) | growth inhibition ([10]; at 1.2 µM): 8% | growth inhibition ([10]; at 3.7 µM): 25% | growth inhibition [10, 16]: 35% | growth inhibition ([10]; at 11.0 µM): 29% | growth inhibition ([10]; at 33.0 µM): 57% | growth inhibition [10, 17]: 60% | growth inhibition ([10]; at 50.0 µM): 49.1% | growth inhibition ([10]; at 100.0 µM): 47% | growth inhibition ([11]; at 1.2 µM): 17% | growth inhibition ([11]; at 3.7 µM): 27% | growth inhibition ([11]; at 11.0 µM): 32% | growth inhibition ([11]; at 33.0 µM): 39% | growth inhibition ([11]; at 100.0 µM): 35% | growth inhibition ([12]; at 1.2 µM): 11% | growth inhibition ([12]; at 3.7 µM): 21% | growth inhibition ([12]; at 11.0 µM): 33% | growth inhibition ([12]; at 33.0 µM): 18% | growth inhibition ([12]; at 100.0 µM): 37% | growth inhibition ([13]; at 1.2 µM): 29% | growth inhibition ([13]; at 3.7 µM): 49% | growth inhibition ([13]; at 11.0 µM): 61% | growth inhibition ([13]; at 33.0 µM): 59% | growth inhibition ([13]; at 100.0 µM): 56% | growth inhibition [14, 16]: 37% | growth inhibition [14, 17]: 49% | growth inhibition ([14]; at 50.0 µM): 37.3% | growth inhibition ([15]; at 1.2 µM): 32% | growth inhibition ([15]; at 3.7 µM): 39% | growth inhibition ([15]; at 11.0 µM): 55% | growth inhibition ([15]; at 33.0 µM): 64% | growth inhibition ([15]; at 100.0 µM): 51%
